Common to all, as to test: NCI-60 one-dose screen, 48 h (100 = growth as untreated, 0 = no growth, -100 = all killed)
Conditions in all cases: 10 µM unless noted

Test [1] concerns HCT-15 colon.
Test [2] deals with HT29 colon.
For test [3], the system named is SNB-75 CNS.
The test system of test [4] is SNB-19 CNS.
Test [5] relates to U251 CNS.
The subject of test [6] is PC-3 prostate.
Test [7] deals with SK-MEL-5 melanoma.
Test [8] has as its system UACC-62 melanoma.
In test [9] the test system is LOX IMVI melanoma.
For test [10], the system named is SK-MEL-28 melanoma.

Structures are written as SMILES. Compounds without any hit were thinned out: in the full panel of roughly 83,000, 20% have a hit.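 Step 1: grow cells in 96-well plates. Step 2: add test compound at a single concentration. Step 3: incubate 48 h. Step 4: record percent growth.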 Unmarked numbers belong to inactive results. Activity calls are given as the source filed them. The calls were made as follows: active = growth percent below 10; inactive = the rest.

For `O=c1ccn(Cc2cn(-c3c4ccccc4nc4ccccc34)nn2)c(=O)[nH]1`, the growth in test [1] was 91.6%; in test [2] it was 104%; in [3], 102%; in [4], 94.1%; in [5], 89.5%; in test [6], 97.5%. For the same compound, the growth in test [7] is 91.3%; in [8], 91.4%; in [9], 74.2%; in test [10], 102%.

As to `CCCCCCCCCCCCCCCCCCOc1ccccc1CCCOP(=O)(O)OCC[N+](C)(C)C`, the growth was 51.3% in [1]; 12.7% in test [2]; 83.3% in [3]; 33.7% in test [4]; 39.4% in test [5]; 0.281% (active) in [6]. Besides, the growth is 80.9% in [7], 55.7% in [8], 58.1% in [9] and 93.1% in [10].

With `Nc1ccccc1-c1cc2c(c3c1[nH]c1ccccc13)CCCCC2`, the growth in test [1] was 86.9%; in [2] it was 88%; in [3], 105%; in [4], 104%; in [5], 103%; in [6], 92.1%. In addition, the growth was 93.8% in test [7], 95.4% in test [8], 86.7% in test [9] and 107% in test [10].

Take `COc1cc(-c2nc3sccn3c2-c2ccnc(NCCCNS(=O)(=O)c3ccc(F)cc3)n2)ccc1F`: the growth was 44.8% in test [1]; 61% in test [2]; 59.9% in [3]; 96.3% in test [4]; 91.4% in test [5]; 46.8% in [6]. For the same compound, the growth was 40.7% in [7], 29.7% in [8], 48.3% in test [9] and 73.9% in test [10].

On to `O=C1NC(=O)C(Cn2cnc3ccccc32)N1` (stereo not given), for which the growth in test [1] was 101%; in test [2], 105%; in test [3], 85.7%; in [4], 95.5%; in test [5], 101%; in test [6], 95%. For the same compound, the growth in test [7] was 101%; in [8], 98.5%; in test [9] it was 97.8%; in test [10] it was 104%.

Take `Nc1ccc(Sc2ccc([N+](=O)[O-])c3nonc23)cc1`: the growth was 58.2% in test [1]; 70.8% in test [2]; 90.7% in test [3]; 95.6% in [4]; 90.9% in test [5]; 87.1% in test [6]. Also, the growth in test [7] is 88.1%; in test [8] it was 84.5%; in [9] it was 80.3%; in test [10], 102%.

On to `COc1c(N2CC3CCCN(C(C)=O)C3C2)c(F)cc2c(=O)c(C(=O)N[C@H]3C(O)[C@@H](O)C(CO)O[C@H]3O)cn(C3CC3)c12` (stereo not given in full), for which the growth is 98.5% in test [1]; 105% in test [2]; 100% in [3]; 99.4% in test [4]; 102% in test [5]; 108% in [6]. Also, the growth in [7] is 101%; in [8], 101%; in test [9], 87.1%; in [10], 112%.

As to `CCN(CC)CCNc1nc2ccccc2c2c(=O)c3cc(Cl)ccc3sc12`, the growth is 39.8% in test [1]; 18.3% in [2]; 29.6% in test [3]; 69.5% in test [4]; 39.7% in test [5]; 56.7% in [6]. The growth in test [7] was 74.4%; in test [8] it was 65.4%; in [9], -58.8% (active); in test [10] it was 98.1%.

Consider `NCCOc1ncccc1/C=C1\c2ccccc2-c2ccc(C(F)F)cc21`, for which the growth in test [1] is 28.8%; in [2], 48.9%; in [3] it was 53.2%; in [4] it was 40.4%; in test [5], 35.9%; in test [6], 50.9%. Moreover, the growth in [7] was 58.2%; in test [8], 68.2%; in [9], 12.3%; in [10], 82%.

With `Cc1c(C(=O)/C=C/Nc2c(Cl)cc(S(N)(=O)=O)cc2Cl)sc2nc3ccccc3n12`, the growth in test [1] was 105%; in test [2], 108%; in test [3], 93.6%; in test [4], 99.3%; in test [5], 107%; in test [6], 104%. Also, the growth in test [7] is 104%; in [8], 101%; in [9], 97.3%; in test [10], 103%.

On to `COc1cc(C(=O)c2cnc(-c3cccc4[nH]ccc34)[nH]2)cc(OC)c1OC`, for which the growth was 17.8% in [1]; 7.58% (active) in test [2]; 30.5% in test [3]; 40.3% in [4]; 20.2% in test [5]; 22.4% in test [6]. In addition, the growth was -23.6% (active) in [7], 39.3% in test [8], 28.1% in [9] and 55.1% in test [10].

In the case of `Cc1[nH]c(C(=O)Nc2ccc(C(=O)NCCN)cc2OC(C)C)c(Cl)c1Cl`, the growth in [1] was 34.3%; in [2] it was 2.87% (active); in test [3] it was 78.4%; in test [4], 52%; in [5], -21.4% (active); in [6], 45%. In addition, the growth is 71.2% in test [7], 84% in test [8], -95.1% (active) in test [9] and 70.9% in test [10].

Regarding `CCCCC[C@H](O)C/C=C1/C(=O)C=C[C@@H]1C/C=C\CCCC(=O)OC`, the growth in test [1] is 20.8%; in test [2] it was 3.13% (active); in test [3], 96.5%; in test [4], 60.4%; in [5] it was 45.5%; in test [6] it was 26.5%. Further, the growth in test [7] was 38%; in [8], 13.6%; in test [9] it was -43.2% (active); in test [10], 28.3%.

The values above are taken from PubChem BioAssay (NCI).
